Assay outcomes: PubChem, National Center for Advancing Translational Sciences (NCATS)
The full list was thinned out, with hits kept by preference.
FBPA Giardia inh: qHTS Assay for Inhibitors of Fructose-1,6-bisphosphate Aldolase from Giardia Lamblia; A8B2U2; purified Giardia FBPA; Potency, µM (titrated, usually from 59.6 µM), actives largely listed as inhibitors; 290,000 compounds, 0.71% hits; further: nearly all actives have a fitted effect of over 55% in size
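40 nM FBPA preincubated 10 min at RT with compound (up to 57.5 uM final), then substrate plus GAPDH/TPI/NAD/arsenate coupling and diaphorase/resazurin added. Fluorescence read after 20 min at RT, 525/598 nm.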
Shiga toxin inh: A qHTS for Small Molecule Inhibitors of Shiga Toxin; inhibition, % at 38.7 µM; Vero cells, Shiga toxin protein synthesis inhibition reporter; 290,000 compounds, 9.2% hits; AID 2315, 2010; in the data active means inhibition mostly above about 28%, no sharp cut-off; inactive means mostly below about 43%
TbPYK inhibitor: qHTS of Trypanosoma Brucei Inhibitors. AID 624173, 2012. 410,000 compounds, 0.12% hits. TbPYK enzyme, Kinase-Glo Plus ATP luminescence, 45 min. Potency, µM (highest dose often 76.8 µM), hits mostly inhibitors; further: nearly all actives have a fitted effect of over 50% in size
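Luminescent Kinase-Glo Plus end-point after 45 min room-temperature reaction of T. brucei pyruvate kinase started with 130 uM ADP (final). Buffer TEA 50 mM pH 7.2 with KCl, MgCl2, BSA, Tween-20; titration-based qHTS with fitted concentration-effect curves.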
Cycloheximide cs: Cycloheximide Counterscreen for Small Molecule Inhibitors of Shiga Toxin | cell reporter, cycloheximide protein synthesis inhibition counterscreen | max response, % | 300,000 compounds, 12% hits; in the data active means max response mostly above about 13%, no sharp cut-off; inactive means mostly below about 14%; further: read at 38.3 µM for the half of the compounds with a filed dose
LmPK inhibitor: qHTS Assay for Inhibitors of Leishmania Mexicana Pyruvate Kinase (LmPK); Q27686; purified LmPK, Kinase-Glo ATP luminescence, 1 h; Potency, µM (series often up to 57.5 µM), most hits filed as inhibitors; 290,000 compounds, 0.37% hits
Target sequence (Q27686 whole entry, looked up): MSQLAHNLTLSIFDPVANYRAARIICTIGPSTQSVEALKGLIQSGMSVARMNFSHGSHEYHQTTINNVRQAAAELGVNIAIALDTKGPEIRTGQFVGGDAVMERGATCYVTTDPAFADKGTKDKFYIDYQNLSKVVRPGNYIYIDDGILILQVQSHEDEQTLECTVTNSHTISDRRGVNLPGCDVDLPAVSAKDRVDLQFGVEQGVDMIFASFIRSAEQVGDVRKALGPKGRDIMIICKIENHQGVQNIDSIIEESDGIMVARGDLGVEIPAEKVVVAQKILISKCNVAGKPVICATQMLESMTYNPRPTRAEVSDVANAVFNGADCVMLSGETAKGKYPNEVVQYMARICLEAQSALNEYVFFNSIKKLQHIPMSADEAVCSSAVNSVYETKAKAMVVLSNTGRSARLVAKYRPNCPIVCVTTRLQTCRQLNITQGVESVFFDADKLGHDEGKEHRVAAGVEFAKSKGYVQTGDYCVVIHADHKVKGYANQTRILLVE
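Kinase-Glo luminescence read after 1 h RT reaction of 0.1 nM LmPK with 0.5 mM PEP and 0.1 mM ADP. Activity scaled between uninhibited and enzyme-free controls.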
Sm TGR block: qHTS Assay for the Inhibitors of Schistosoma Mansoni Peroxiredoxins | Potency, µM (doses to about 114 µM), actives largely listed as inhibitors | purified TGR, DTNB reduction, TNB absorbance 405 nm | Schistosoma mansoni thioredoxin glutathione reductase (TGR), Q962Y6 | 360,000 compounds, 3% hits | AID 485364, 2010; further: nearly all actives have a fitted effect of over 60% in size
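Kinetic colorimetric format: TGR-catalysed, NADPH-driven DTNB reduction monitored via TNB absorbance. Enzyme dispensed at 20 nM; compound exposure 15 min at room temperature before reaction start.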
A number is an active result; n = inactive; u = inconclusive; x = no result shown; + = active, no number; [ ] = another dose, or the depositor's remark. Unless noted, the call rests on the fitted dose curve; in most records, active means well fitted curve in the direction sought with a large enough effect; inconclusive means small, poorly fitted or top-dose-only effect, or another doubt; inactive means no such curve, though single readings can be large; an effect the other way counts as inactive or inconclusive.

SMILES	FBPA Giardia inh	Shiga toxin inh	TbPYK inhibitor	Cycloheximide cs	LmPK inhibitor	Sm TGR block
CS[C@@H]1SC[C@H]2C(=O)N(C)C(C(C)C)C(=O)OC[C@@H](NC(=O)c3cnc4ccccc4n3)C(=O)N[C@@H](C)C(=O)N(C)[C@H]1C(=O)N(C)C(C(C)C)C(=O)OC[C@@H](NC(=O)c1cnc3ccccc3n1)C(=O)N[C@@H](C)C(=O)N2C (stereo partly drawn)	n	n	x	n	x	x
CCOc1ccc(-c2noc(-c3ccncc3)n2)cc1OCC	n	n	n	n	n	n
CC1CN(C(=O)/C=C/c2ccccc2Cl)CC(C)O1 (stereo not drawn)	n	n	n	n	n	n
Cc1ccccc1-c1nnn(CC(=O)Nc2ccc3c(c2)OCO3)n1	n	n	n	n	n	n
O=C(O)c1cccnc1SCC(=O)N1CCCc2ccccc21	u	99	n	47	n	u
N#CCC(=O)N/N=C/c1c(-c2ccccc2)n(-c2ccccc2)c2ccccc12	n	n	n	n	n	n
C/C(CC(=O)Nc1ccc(Cl)c(C(F)(F)F)c1)=N\NC(=O)c1cccc(O)c1	n	67.8	n	44.1	n	n
COc1ccc(C(=O)N2CCCC(CNC(=O)c3ccc(F)cc3)C2)cc1OC (stereo not drawn)	x	n	n	24.6	n	n
CC(C)c1ccc(CNc2nnnn2C)cc1	n	n	n	n	n	n
Nc1c(NC/C=C\COc2cc(CN3CCCCC3)ccn2)c(=O)c1=O	x	x	n	x	x	x
Cc1ccc(C2=NN(CCC(=O)NCCc3cccc(C)c3)C(=O)CC2)cc1	x	x	n	x	x	n
CCCCS(=O)(=O)Nc1ccc2c(c1)ncn2C1CCCCC1	n	n	n	n	n	n
CCc1ccc(-c2nc(CSCC(=O)NCc3ccccc3OC)c(C)o2)cc1	x	x	n	x	x	n
Cc1ccc2oc(-c3cccc(NC(=O)c4ccc(Br)o4)c3)nc2c1	n	n	n	26	n	n
COc1cccc(-c2nc(CS(=O)CC(=O)NCCc3ccccc3)c(C)o2)c1 (stereo not drawn)	x	n	n	n	n	20µM
COc1cccc(-n2c(SCc3ccc(F)cc3)nc3c([nH]c4ccccc43)c2=O)c1	x	x	n	x	x	n
COc1ccc(Cc2nc3ccc(C(=O)N4CCN(C)C(C)C4)cc3o2)cc1OC (stereo not drawn)	n	n	n	11	n	u
Cc1ccc(S(=O)(=O)NCCc2csc(-c3cccc(F)c3)n2)cc1	x	x	n	x	x	n
Cc1ccc(/C=c2/sc3nnc(-c4ccccc4Cl)n3c2=O)o1	u	n	n	n	n	40µM
CC(C)(C)n1nnnc1C(c1ccc(F)cc1)N(Cc1ccc(F)cc1)Cc1ccco1 (stereo not drawn)	n	n	n	16.0	n	n
CCN(CC)CCN1C(=O)C(=O)/C(=C(/O)c2cccc(OC)c2)C1c1ccccn1 (stereo not drawn)	n	n	n	15	n	n
COCCNc1oc(-c2ccc(OC)cc2)nc1C#N	x	x	n	x	x	n
O=C(O)Cn1cc(C(=O)C2CC2)c2ccccc21	n	n	n	n	n	n
O=C(NNc1c2ccccc2nc2ccccc12)c1ccc(O)cc1	n	n	n	24	n	n
COc1ccccc1-n1c(-c2ccc(C)cc2)nc2ccccc2c1=O	n	47.6	n	28.5	n	n
SMILES	FBPA Giardia inh	Shiga toxin inh	TbPYK inhibitor	Cycloheximide cs	LmPK inhibitor	Sm TGR block
Cc1ccc(N=Cc2c(O)c3ccccc3oc2=O)c(C)c1	n	n	n	30	n	n
COC(=O)[C@@H](NC(=O)c1cc(COc2cncc(Cl)c2)on1)c1ccccc1	x	n	n	40	n	n
COC(=O)[C@@]1(Cc2ccccc2)[C@H]2c3cc(C(=O)N4CCCC4)n(Cc4cc(F)cc5c4OCOC5)c3C[C@H]2CN1C(=O)c1ccccc1	n	x	x	x	x	x
Cc1ccc(NC(=O)CCNS(=O)(=O)c2cccs2)cc1F	n	69.7	n	26.2	n	n
N#Cc1ccc(N2Cc3ccccc3C2=NC(=O)c2cccnc2Cl)cc1	n	+	n	25	n	u
Cc1ccc(-c2ccc(NC(=O)C3C4C=CC(C4)C3C(=O)O)cc2)o1 (stereo not drawn)	n	62.2	n	46.4	n	44.7µM
O=C(Nc1ccnn1C1CCN(C(=O)CCc2ccc(F)cc2)CC1)C1CCOC1 (stereo not drawn)	n	n	n	20	n	n
Cc1cc(-c2cc(N)n(-c3ccccc3)n2)c(C)n1C1CCCC1	n	40	n	36	n	n
CSCC[C@H](NC(=O)[C@H](CC(C)C)N(C)C(=O)[C@@H]1CCCN1C(=O)[C@H](Cc1ccccc1)NC(=O)[C@H](Cc1ccccc1)NC(=O)CCC(C)N)C(=O)O (stereo partly drawn)	n	n	x	n	x	x
CS(=O)(=O)N(CC(=O)N1CCCC1)c1cccc(C(F)(F)F)c1	x	x	n	x	x	x
O=C(Nn1cnc2ccccc2c1=O)c1ccc([N+](=O)[O-])cc1	n	n	n	n	n	n
O=C(c1cc2ccccc2oc1=O)N(Cc1ccc2c(c1)OCO2)Cc1ccco1	n	109.7	n	n	n	u
NC(=O)c1sc2nc3c(c(-c4ccco4)c2c1N)CCC3	u	n	n	n	n	n
Cc1ccc(C(=O)Nc2ncccc2S(=O)(=O)c2ccccc2)cc1	n	66.3	n	12.0	n	n
C#CCNC(=O)C1=C[C@H](C2CCCCC2)C[C@H](OCc2ccc(CO)cc2)O1	n	52	n	14	n	20µM
CN(C)CCN(Cc1ccccc1)S(=O)(=O)c1ccc(-c2cc(C(F)(F)F)on2)s1	x	x	n	x	x	n
CCn1nc(C)cc1-c1nnc(SCC(=O)Nc2ccccc2)n1CCCOC	n	n	n	n	n	n
CC(=O)c1cccc(NC(=O)c2ccc(Br)o2)c1	n	63	n	24	n	n
COc1ccc(C(=O)/C=C/c2cn(CC(O)CN3CCOCC3)c3ccccc23)cc1 (stereo not drawn)	n	n	n	12.5	n	n
Cc1ccc(-c2cc(C(=O)Nc3cnn(C45CC6CC(CC(C6)C4)C5)c3)no2)cc1	n	n	n	n	n	n
CCOc1ccc(NC(=O)C(C)Sc2nnc(C)n2C)cc1 (stereo not drawn)	n	n	n	n	n	n
O=C(Nc1ccc(Cl)cn1)c1cc2c(s1)-c1ccccc1OC2	n	n	n	16	n	n
CC(NC(CCc1ccccc1)C(=O)O)C(=O)N1CCCC1C(=O)O (stereo not drawn)	x	x	n	x	x	x
CN(C)c1ccc(C=C2SC(=S)N(Cc3ccco3)C2=O)cc1	x	x	n	x	x	x
Cc1cc(C(=O)Cn2nnc3ccccc3c2=O)c(C)n1-c1ccccc1F	n	n	n	45.9	n	n
SMILES	FBPA Giardia inh	Shiga toxin inh	TbPYK inhibitor	Cycloheximide cs	LmPK inhibitor	Sm TGR block
C=CCOc1ccccc1CNc1ccc2c(c1)OCCO2	u	52.9	n	26.7	n	u
O=C(Nc1ccc(OC(F)(F)F)cc1)c1ccc2ccccc2n1	n	n	n	42	n	n
Clc1ccc(N/N=C/c2cccnc2)cc1	n	30	n	n	n	n
COc1ccc(CNC(=O)CCNS(=O)(=O)c2cc(Br)cnc2N)cc1	x	n	u	n	n	n
Cc1ccc(C(=O)O/N=C/c2c(C)nn(C)c2Cl)cc1	n	n	n	n	n	n
Cc1cc(NC(=O)n2ncc3c(C)cccc32)ccc1Br	x	x	n	x	x	n
CCCCc1cc2c(cn1)=C(OC(=O)C1CCCC1)C(C)(OC(=O)CC)C(=O)C=2 (stereo not drawn)	n[12.9 µM]	x	x	x	n[11.5 µM]	x
